Out of some 370,000 compounds screened, about 3,100 (0.84%) were called active. Rule as the data show it: active = inhibition above about 9.5%; inactive = the rest. For the sample, actives were picked, then their nearest neighbours and some compounds at random.

1-phosphatidylinositol 4,5-bisphosphate phosphodiesterase gamma-1 (Homo sapiens), sequence (P19174 whole entry, looked up): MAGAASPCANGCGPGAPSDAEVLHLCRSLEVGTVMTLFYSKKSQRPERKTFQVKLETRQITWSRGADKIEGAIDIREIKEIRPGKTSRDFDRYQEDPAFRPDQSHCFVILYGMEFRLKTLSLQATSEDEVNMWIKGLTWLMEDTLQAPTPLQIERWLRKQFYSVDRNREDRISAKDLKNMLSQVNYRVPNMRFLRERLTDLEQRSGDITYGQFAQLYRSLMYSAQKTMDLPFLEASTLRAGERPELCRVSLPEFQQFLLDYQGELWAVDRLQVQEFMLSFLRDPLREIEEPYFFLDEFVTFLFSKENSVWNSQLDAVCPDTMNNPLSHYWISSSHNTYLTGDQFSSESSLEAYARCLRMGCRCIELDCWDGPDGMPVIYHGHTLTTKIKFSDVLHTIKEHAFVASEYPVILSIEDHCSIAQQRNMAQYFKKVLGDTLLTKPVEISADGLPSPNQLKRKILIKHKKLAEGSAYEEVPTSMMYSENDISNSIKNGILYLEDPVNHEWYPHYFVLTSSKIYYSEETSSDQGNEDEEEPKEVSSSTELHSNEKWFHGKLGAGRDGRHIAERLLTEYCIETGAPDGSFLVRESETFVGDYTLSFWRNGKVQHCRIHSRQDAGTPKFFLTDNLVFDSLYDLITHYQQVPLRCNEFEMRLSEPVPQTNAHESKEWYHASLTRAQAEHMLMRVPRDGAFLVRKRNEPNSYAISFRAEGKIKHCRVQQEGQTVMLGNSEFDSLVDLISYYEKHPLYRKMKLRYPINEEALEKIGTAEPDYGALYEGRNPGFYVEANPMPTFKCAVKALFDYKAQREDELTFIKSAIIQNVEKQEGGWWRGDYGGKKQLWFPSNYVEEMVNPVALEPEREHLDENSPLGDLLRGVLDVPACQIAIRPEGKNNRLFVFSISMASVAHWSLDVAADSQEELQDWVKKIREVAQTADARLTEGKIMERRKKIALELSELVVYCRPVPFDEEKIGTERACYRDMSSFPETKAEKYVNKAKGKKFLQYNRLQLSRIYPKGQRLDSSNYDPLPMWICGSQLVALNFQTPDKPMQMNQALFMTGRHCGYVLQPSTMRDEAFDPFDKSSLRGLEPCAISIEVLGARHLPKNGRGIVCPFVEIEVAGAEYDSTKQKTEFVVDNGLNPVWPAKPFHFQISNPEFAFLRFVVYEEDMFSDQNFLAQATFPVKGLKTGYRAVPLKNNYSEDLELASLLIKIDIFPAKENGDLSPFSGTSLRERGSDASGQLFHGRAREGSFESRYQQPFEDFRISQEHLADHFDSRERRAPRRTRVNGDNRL

The assay concerns the target 1-phosphatidylinositol 4,5-bisphosphate phosphodiesterase gamma-1 (Homo sapiens) (UniProt P19174). The assay can be described thus: blockers of human PLCG1 activity – biochemical, fluorescence, purified enzyme, primary screen (AID 720700). Conditions: purified PLC-gamma1, fluorogenic substrate, at 12.2 µM, hits give high values.
For `O=C1N[C@H](Cc2c[nH]c3ccccc23)COC(=O)[C@H](Cc2ccc(F)cc2)C/C=C\C[C@H]1CC(=O)N(CCO)Cc1ccccc1`, the inhibition (commonly the change of the read-out against control, counted positive when it falls) is 1.6% (inactive). For the compound `COC(=O)C[C@@H]1CC[C@@H]2[C@H](COc3ccc(NC(=O)c4cccc(F)c4)cc3C(=O)N2C)O1`, the inhibition was 12.8% (active). The result for `COc1ccc(NC(=O)c2ccccc2CC[N+](=O)[O-])cc1` reads 0.81% (inactive). Consider `COc1ccccc1C(=O)NC1CCCCN(C(C)C)C1=O` (configuration not stated), for which the inhibition is 2.47% (inactive). In the case of `Cc1ccc(NS(=O)(=O)c2ccc(N/N=C/c3ccccc3OCC(=O)O)c([N+](=O)[O-])c2)c(C)c1`, the inhibition is 10.8% (active). The result for `COc1ccnc(NC(=S)N2CCN(c3ncc(C(F)(F)F)cc3Cl)CC2)c1` reads 4.36% (inactive); that for `CC(=O)C1=C(O)C(=O)N(c2ccc(Br)cc2)C1c1ccc([N+](=O)[O-])cc1` (configuration not stated), 2.17% (inactive). For `CCOC(=O)Nc1ccc(NC(=O)OCC)cc1`, the inhibition was 11.8% (active).

Take `Cc1ccc(-c2c(C)n([O-])c3c([n+]2=O)CCC3)cc1`: the inhibition was 1.87% (inactive). Turning to `C=C1C(C(C)C)N(C)C2=NC(c3ccccc3)CC(=O)N12` (configuration not stated), the inhibition was -2.56% (inactive).

With `O=C(CN1CCN(S(=O)(=O)c2ccc(F)cc2)CC1)NC1CC1`, the inhibition is -1.88% (inactive). As to `O=C(CSc1nnc(-c2ccncc2)n1C1CCCCC1)Nc1ccccc1`, the inhibition is 10.2% (active). In the case of `COC(=O)[C@]12C[C@H](CC(=O)NCCc3ccccc3OC)C(=O)N(Cc3ccco3)C1=C[C@H](C(C)C)O[C@@H]2C1CC1`, the inhibition is -0.19% (inactive).

Regarding `Fc1ccc2nc(COCc3nc4ccc(F)cc4[nH]3)[nH]c2c1`, the inhibition was -0.44% (inactive). `Cc1cc(C(=O)NNC(=O)c2cccc(S(=O)(=O)N3CCOCC3)c2)c2ccccc2n1`: the inhibition is 1.34% (inactive). The result for `Nn1c(SCC(=O)Nc2ccc(S(N)(=O)=O)cc2)nnc1-c1n[nH]c2c1CCC2` reads 3.04% (inactive); that for `C=CCOc1ccc(Cl)cc1CNCCCN1CCOCC1`, 10.7% (active). The result for `COCCNC(=O)c1ccc(Cn2c(SCC(=O)NCC3CCCO3)nc3ccc(Br)cc3c2=O)cc1` (configuration not stated) reads 0.38% (inactive); that for `Cc1ccnc(SCC(=O)Nc2cccc(S(=O)(=O)N3CCOCC3)c2)n1`, 1.32% (inactive). On to `C[C@H]1CCC/C=C/C(=O)c2c(O)cc(O)cc2CC(=O)O1`, for which the inhibition was -3.4% (inactive). Take `CC(C)CNc1cccc2c1S(=O)(=O)N(Cc1cn(Cc3ccccc3C(F)(F)F)nn1)Cc1ccccc1O2`: the inhibition is -4.63% (inactive). `CNC(=O)c1ccc(NC(=O)c2cccc(C(F)(F)F)c2)cc1`: the inhibition was 14.4% (active). The result for `CCOC(=O)C(=O)N(Cc1ccccc1)c1ccccc1C(=O)Nc1cc(OC)ccc1OC` reads 2.22% (inactive); that for `O=[N+]([O-])c1cc(S(=O)(=O)N2CCCC2)ccc1NN=C1CCCC1`, 7.15% (inactive); that for `COC(=O)C[C@@H]1CC[C@H]2[C@@H](COc3ccc(NS(=O)(=O)CC(F)(F)F)cc3C(=O)N2C)O1`, 0.55% (inactive). Take `CCOc1ccccc1C1CC(c2cccc(NS(C)(=O)=O)c2)=NN1C(=O)c1ccccc1` (configuration not stated): the inhibition is 9.81% (active). In the case of `CCC(C)CN1C(=O)CSCC1(C)C(=O)NCc1ccccc1` (configuration not stated), the inhibition is 3.07% (inactive). With `CCOc1ccc(CCNC(=O)COC(=O)CCS(=O)(=O)c2ccc(C)cc2)cc1OCC`, the inhibition is 9.85% (active). `COC(=O)C1CN(CCc2ccccc2)CCS(=O)(=O)N1Cc1cccc(Cl)c1` (configuration not stated): the inhibition was 0.86% (inactive).

Turning to `O=C(N1CCOCC1)N1CC[C@H]2[C@H](CCCN2Cc2ccc(F)cc2)C1`, the inhibition is -1.67% (inactive). Regarding `C=CC1=C(C(=O)O)N2C(=O)[C@@H](NC(=O)/C(=N\OCC(=O)O)c3csc(N)n3)[C@H]2SC1`, the inhibition is 23.4% (active). Regarding `CCCCNC(=O)C[C@@H]1C(=O)N(CCc2ccc(Cl)cc2)C2=CCCC[C@]21C(=O)OCC`, the inhibition was 1.96% (inactive). The result for `CN(C)S(=O)(=O)c1cccc(NC(=O)COC(=O)C2(c3ccccc3F)CCCC2)c1` reads 11.9% (active); that for `CCOC(=O)[C@@]12CN(C(=O)OC(C)(C)C)CC=C1N(Cc1ccc(OC)cc1)C(=O)[C@H]2CC(=O)NCc1ccc(OC)c(OC)c1`, 2.04% (inactive); that for `N#Cc1c(NC(=O)c2ccc(N3CCOCC3)c([N+](=O)[O-])c2)sc2c1CCCC2`, 3.4% (inactive). As to `COCCN(C(=O)CCC(=O)Nc1nccs1)C(C(=O)NCCC(C)C)c1ccc(F)cc1` (configuration not stated), the inhibition is 3.17% (inactive). On to `CNC(=O)C[C@H]1C(=O)N(c2ccc(OC)cc2)C[C@@H]1Cc1ccccc1`, for which the inhibition was 1.07% (inactive). In the case of `O=C(O)C1CCCCC1C(=O)N1CCN(S(=O)(=O)c2ccc(F)cc2)CC1` (configuration not stated), the inhibition is 4.99% (inactive). For the compound `COCCCNC(=O)C[C@H]1C[C@@]2(C(=O)OC)C(=C[C@H](C(C)(C)C)O[C@@H]2C)N(Cc2ccc(Cl)cc2Cl)C1=O`, the inhibition was 1.11% (inactive). For the compound `COc1ccc(CCNC(=O)COC(=O)Cc2ccccc2F)cc1`, the inhibition is 10.7% (active). The result for `O=C(NC(C(=O)NCCN1CCOCC1)C12CC3CC(CC(C3)C1)C2)C1CCCCC1` (configuration not stated) reads -1.07% (inactive); that for `Cc1cccc(C(=O)Nc2c(-c3ccc(F)cc3)nc3ncccn23)c1`, -270% (inactive); that for `CCCOc1ccc(Oc2c(Cl)cnn(Cc3cccc4ccccc34)c2=O)cc1`, -1.93% (inactive). The result for `CCOC(=O)[C@]12CCCC=C1N(CCCOC)C(=O)[C@@H]2CC(=O)N1CCOCC1` reads 10.2% (active); that for `COc1ccc(OC)c(C(=O)c2coc3ccc(O)c(CN4CCOCC4)c23)c1`, -8.55% (inactive); that for `Cc1cccc(NS(=O)(=O)c2ccc(C)c(C(=O)NCC(c3ccccc3)N(C)C)c2)c1` (configuration not stated), 2.63% (inactive).

In the case of `O=C(CCS(=O)(=O)c1ccccc1)Nc1ccc(Cl)c(Cl)c1`, the inhibition was -5.17% (inactive). With `O=S1(=O)c2c(cccc2N2CCSCC2)Oc2ccccc2CN1Cc1cn(Cc2ccc(F)cc2)nn1`, the inhibition was -5.24% (inactive). On to `CSc1ccc(C=Nn2c(-c3ccc(F)cc3)n[nH]c2=S)cc1`, for which the inhibition was 3.12% (inactive).

As for `CCC1S/C(=N/N=C/c2ccco2)NC1=O` (configuration not stated), the inhibition is 10.6% (active).

Turning to `Cc1ccc(C(=O)Nc2ccc(C)c(S(=O)(=O)N(C)C)c2)s1`, the inhibition is 12.1% (active). Consider `COc1ccc(C2CC=C(C(=O)O)C(c3ccccc3F)N2S(=O)(=O)c2ccc(C)cc2)cc1OC` (configuration not stated), for which the inhibition is -0.05% (inactive). The result for `COc1ccccc1C(=O)Nc1cccc(C(=O)N2CCOCC2)c1` reads 12.6% (active); that for `CCN1CCN(C(=O)c2ccccc2N(C)S(=O)(=O)c2ccc(C)cc2)CC1`, 2.78% (inactive); that for `O=C(NNC(=O)C1C2CCC(C2)C1C(=O)O)c1ccc(Cl)cc1` (configuration not stated), 1.22% (inactive).

On to `CC(C)Oc1ccc(CC(=O)NNC(=S)Nc2ccc(Br)cc2)cc1`, for which the inhibition is 9.8% (active). The result for `CCC(c1ccc(NC(=O)OC(C)(C)C)cc1)c1cc(OC)cc(OC)c1` (configuration not stated) reads 1.5% (inactive); that for `COc1ccc(C2(c3ccc(OC)cc3)NC(=O)N(CC(=O)Nc3cc(C)on3)C2=O)cc1`, 0.49% (inactive); that for `COc1ccc(C2Nc3ccccc3C(=O)N2Cc2cccs2)cc1COc1c(C)cccc1C` (configuration not stated), -106% (inactive).

For `O=C(Nc1ccccc1Cl)/C(Cl)=C(\Cl)S(=O)c1ccccc1` (configuration not stated), the inhibition is 12.4% (active). The result for `Cc1ccc(C(=O)N(Cc2ccccn2)CC2CCCO2)cc1` (configuration not stated) reads 0.65% (inactive); that for `O=C(CN1CCN(C2CCCCC2)CC1)Nc1ccccc1N1CCCCC1`, 10.2% (active).

Consider `C=CCN1C(=O)[C@@H](CC(=O)N2CCN(C(=O)OCC)CC2)[C@]2(C(=O)OCC)CCCCC/C=C/12`, for which the inhibition was -1.67% (inactive). As to `CCOC(=O)[C@]12CCCC3=C1N(CCC3)C(=O)[C@@H](CC(=O)NCc1cccs1)C2`, the inhibition is -0.59% (inactive). Turning to `Cc1ccc(-n2c(SCC(=O)Nc3cccc4ccccc34)nnc2-c2ccco2)cc1`, the inhibition was 0.45% (inactive). As to `NC(=O)C1CCN(C(=O)c2ccc3c(=O)n(Cc4cccc(Br)c4)c(=S)[nH]c3c2)CC1`, the inhibition was 4.14% (inactive). With `COc1ccccc1C(=O)N1CCNC(=O)C1CC(=O)Nc1ccc(Cl)cc1` (configuration not stated), the inhibition was 7.83% (inactive).

Consider `CCOC(=O)Nc1ccc2c(c1)N(C(=O)CCCl)c1ccccc1[S@]2=O`, for which the inhibition was -0.45% (inactive). The result for `COC(=O)[C@@]12CCCCC=C1N(CCc1ccc(Cl)cc1)C(=O)[C@H]2CC(=O)NCc1ccc(OC)c(OC)c1` reads 2.08% (inactive). The result for `N[C@@H](Cc1ccccc1)C(=O)N1CCC[C@@H]1C(=O)N1CCC2CCN(S(=O)(=O)c3ccccc3)CC21` (some centres not stated) reads 1.45% (inactive); that for `O=C1CC[C@@]23CCCN2C(=O)CCC[C@H]3[C@H]1Cc1ccccc1`, 0.07% (inactive).

For the compound `Cc1cccc(NC(=O)c2ccc(COc3ccccc3[N+](=O)[O-])o2)n1`, the inhibition was -0.91% (inactive). `Cc1ccc(NC(=O)Nc2cc(C)nn2-c2ccccc2)cc1`: the inhibition is -1.85% (inactive). Consider `Cc1ccccc1NC(=O)Cn1nnc(-c2ccccc2F)n1`, for which the inhibition was 0.94% (inactive).

Consider `Cc1cc(NS(=O)(=O)c2ccc(NC(=O)CSc3nnc(SCc4ccc(F)cc4)s3)cc2)nc(C)n1`, for which the inhibition is 6.25% (inactive). As to `Nn1c(SCC(=O)N2c3ccccc3Sc3ccccc32)nnc1-c1n[nH]c2c1CCC2`, the inhibition was 1.2% (inactive). Turning to `C=CC[C@@H](CC(=O)N[C@@H](CO)Cc1ccccc1)C(=O)NCCOC(=O)[C@@H](CC=C)CC(=O)OC(C)(C)C`, the inhibition is 5.69% (inactive). With `O=S1(=O)c2c(cccc2N2CC[C@H](O)C2)O[C@@H]2CCN1C2`, the inhibition was -2.5% (inactive). The result for `CC1(C(=O)NCc2ccccc2)CSCC(=O)N1CCCn1ccnc1` (configuration not stated) reads 0.21% (inactive); that for `CCCCC(=O)N[C@@H]1CC[C@@]23CCCN2C(=O)CCC[C@H]3[C@H]1C`, 0.85% (inactive); that for `O=C(CN1CCN(c2ccc(O)cc2)CC1)Nc1ccc(-c2ccccc2)cc1`, 5.1% (inactive). Regarding `Cc1ccc(CN2CCCCC(NC(=O)C3CCCCC3)C2=O)cc1` (configuration not stated), the inhibition was 7.08% (inactive). Regarding `Cc1cccc(NC(=S)N(CCN(C)C)C(C)c2ccco2)c1` (configuration not stated), the inhibition was -0.2% (inactive). For `O=C(OC12CCCN(C1)/C(=C/c1cccnc1)C2)C1CCCC1` (configuration not stated), the inhibition is 2.54% (inactive).

On to `C[C@]12c3[nH]c4ccc(Cl)cc4c3CCN1C(=O)[C@@H](CC(=O)NCCCn1ccnc1)C[C@@H]2C(=O)N1CCOCC1`, for which the inhibition is 13.5% (active). In the case of `COc1ccc(-n2c(SCC(=O)Nc3ccc(C)c(Cl)c3)nc3ccccc3c2=O)cc1`, the inhibition is 5.06% (inactive). Turning to `Cc1ccc(Cn2cc(CN3[C@@H](CC(C)C)COc4ccc(Cl)cc4S3(=O)=O)nn2)cc1`, the inhibition was 1.86% (inactive).
